This is an account of results in article PMC5540273 (PLoS ONE, 2017).

SMILES strings stand for the structures.

Among the test systems are DMPK; DYRK1A; DYRK1B; DYRK2; EGFR; EIF2AK1; EPHA1; EPHA2; EPHA3; EPHA4; EPHA5; EPHA6; EPHA7; EPHA8; EPHB1; EPHB2; EPHB3.
What all share (conditions): concentration: 1 μM, replicates: in singlicate; n = 1
The next test has as its system T1, DMPK2.
T1 construct: gene CDC42BPG

Another test relates to T2, DRAK1.
T2 construct: gene STK17A

The subject of another test is T3, DRAK2.
T3 construct: gene STK17B
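Note: KINOMEscan kinase panel screen.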

As to `COc1cccc(C2=C(Nc3cc(Cl)c(O)c(Cl)c3)C(=O)NC2=O)c1` [SB-390767], the “%Inh” value in the test with DMPK2 was found to be 0%; with DMPK, 0%; in the test with DRAK1, 2%; in the test with DRAK2, 0%; with DYRK1A it was 38%; with DYRK1B, 0%. The “%Inh” value in the test with DYRK2 is listed as 2%; in the test with EGFR, 0%; in the test with EIF2AK1 it was 0%; with EPHA1 it was 8%; in the test on EPHA2, 19%; with EPHA3, 0%. Besides, the “%Inh” value in the test on EPHA4 was determined as 28%; in the test with EPHA5, 0%; in the test on EPHA6, 30%; in the test with EPHA7 it was 9%; in the test on EPHA8, 17%; in the test on EPHB1 it was 11%. Besides, the “%Inh” value in the test on EPHB2 is given as 0%; in the test on EPHB3 it was 26%.

As to `Cc1cnc(N)c(/C=C/c2cncc(C(=O)NCCc3ccc(Cl)cc3Cl)c2)c1.Cl` [GSK190937], the “%Inh” value is 3% with DMPK2; 0% in the test with DMPK; 18% with DRAK1; 0% in the test with DRAK2; 8% in the test with DYRK1A; 15% in the test on DYRK1B. The “%Inh” value in the test with DYRK2 was determined as 4%; in the test with EGFR it was 0%; in the test with EIF2AK1, 0%; in the test with EPHA1, 0%; in the test on EPHA2, 8%; in the test with EPHA3, 16%. The “%Inh” value in the test with EPHA4 came to 6%; in the test with EPHA5 it was 0%; in the test on EPHA6, 0%; in the test on EPHA7, 6%; in the test with EPHA8 it was 10%; in the test with EPHB1 it was 5%. The “%Inh” value with EPHB2 turned out to be 0%; with EPHB3, 6%.

Take `CNC(=O)c1ccc(C)c(-n2c(C)cc(OCc3ccc(F)cc3F)c(Br)c2=O)c1`: the “%Inh” value in the test on DMPK2 was determined as 0%; with DMPK it was 0%; with DRAK1, 1%; in the test on DRAK2 it was 0%; in the test with DYRK1A, 0%; in the test with DYRK1B it was 56%. Further, the “%Inh” value in the test with DYRK2 worked out at 0%; with EGFR it was 0%; with EIF2AK1, 0%; in the test on EPHA1, 5%; in the test on EPHA2, 0%; in the test on EPHA3, 0%. The “%Inh” value in the test with EPHA4, in the test on EPHA5, with EPHA6, in the test on EPHA7, in the test with EPHA8 and with EPHB1 was 0% each time. For the same molecule, the “%Inh” value is recorded as 6% with EPHB2 and 0% with EPHB3.

For the molecule `COc1ccc2cc(-c3nc(-c4ccccc4C(C)C)[nH]c3-c3ccncc3)ccc2c1` [SB-660566], the “%Inh” value with DMPK2 stood at 0%; with DMPK it was 0%; in the test on DRAK1, 6%; in the test with DRAK2 it was 0%; in the test with DYRK1A, 31%; with DYRK1B, 15%. In addition, the “%Inh” value is listed as 7% in the test with DYRK2; 18% in the test with EGFR; 3% in the test on EIF2AK1; 22% in the test on EPHA1; 0% with EPHA2; 0% with EPHA3. For the same molecule, the “%Inh” value in the test with EPHA4 came to 25%; with EPHA5, 0%; in the test with EPHA6, 30%; with EPHA7 it was 15%; in the test on EPHA8, 13%; with EPHB1, 4%. The entries for the “%Inh” value in the test with EPHB2 and with EPHB3 were 15% and 28%, respectively.

With `CS(=O)(=O)CCNCc1nc(-c2ccc3ncnc(Nc4ccc5c(cnn5Cc5ccccc5)c4)c3c2)cs1.Cl.Cl` [GW569716], the “%Inh” value is given as 0% in the test on DMPK2; 0% in the test on DMPK; 35% with DRAK1; 21% in the test on DRAK2; 36% with DYRK1A; 0% in the test with DYRK1B. The “%Inh” value with DYRK2 is listed as 0%; in the test with EIF2AK1, 0%; in the test on EPHA1, 14%; in the test on EPHA2, 0%; with EPHA3, 0%; with EPHA4 it was 6%. For the same molecule, the “%Inh” value in the test with EPHA5 stood at 8%; in the test with EPHA6, 7%; with EPHA7, 4%; in the test with EPHA8, 11%; in the test with EPHB1, 0%; with EPHB2, 0%. Besides, in the test on EPHB3, the “%Inh” value was 13%.

As for `COc1ccc(CSc2nnc(-c3ccc4ncsc4c3)o2)cc1C(F)(F)F`, the “%Inh” value with DMPK2 was 0%; in the test with DMPK, 0%; in the test on DRAK1 it was 0%; in the test on DRAK2, 3%; in the test on DYRK1A, 36%; in the test with DYRK1B it was 28%. The “%Inh” value in the test on DYRK2 is 0%; in the test on EGFR, 7%; in the test on EIF2AK1, 0%; in the test on EPHA1 it was 0%; in the test on EPHA2 it was 3%; in the test on EPHA3, 3%. Also, the “%Inh” value in the test on EPHA4 turned out to be 1%; with EPHA5, 0%; with EPHA6, 20%; in the test on EPHA7, 0%; in the test on EPHA8 it was 0%; in the test with EPHB1, 0%. Besides, the “%Inh” value with EPHB2 turned out to be 0%; with EPHB3, 14%.

With `Cn1cncc1-c1cc2c(Nc3ccc(OCc4ccccc4)cc3)ncnc2cn1` [GW281179], the “%Inh” value was found to be 0% with DMPK2; 0% in the test on DMPK; 93% in the test with DRAK1; 5% in the test on DRAK2; 19% with DYRK1A; 21% in the test with DYRK1B. The “%Inh” value in the test with DYRK2 turned out to be 3%; with EGFR it was 100%; with EIF2AK1, 0%; with EPHA1, 14%; in the test with EPHA2, 13%; in the test on EPHA3, 0%. The “%Inh” value was 6% in the test on EPHA4; 0% in the test on EPHA5; 14% with EPHA6; 9% in the test on EPHA7; 11% in the test with EPHA8; 21% with EPHB1. Also, the “%Inh” value in the test with EPHB2 came to 0%; with EPHB3 it was 25%.

Regarding `O=C(Nc1n[nH]c2nc(-c3cccs3)c(Br)cc12)C1CCCC1` [SB-743341], the “%Inh” value in the test on DMPK2 is recorded as 9%; with DMPK, 5%; with DRAK1, 9%; with DRAK2, 7%; with DYRK1A it was 24%; with DYRK1B it was 0%. Moreover, the “%Inh” value in the test with DYRK2 turned out to be 36%; with EGFR, 1%; in the test with EIF2AK1, 31%; in the test with EPHA1, 10%; in the test with EPHA2 it was 0%; with EPHA3 it was 0%. Besides, the “%Inh” value in the test with EPHA4 amounted to 6%; with EPHA5, 13%; in the test on EPHA6, 27%; in the test with EPHA7, 8%; in the test on EPHA8, 1%; in the test on EPHB1 it was 0%. Further, the “%Inh” value with EPHB2 came out at 4%; with EPHB3 it was 35%.
